Source: PubChem
Chronic BCR inh = qHTS Assay to Find Inhibitors of Chronic Active B-Cell Receptor Signaling | ABC-DLBCL IkBa-CBG/CBR reporter, luminescence ratio, 4 h | Potency, µM (doses to about 46.1 µM), for the others: at the top dose activity change, negative = inhibition, usual class: inhibitors | actives 0.05% (n = 340,000) | AID 493014, 2011; active = well fitted inhibition curve with a large enough effect in the signal ratio, with a control signal flat, not every such curve was filed as active; inconclusive = small, poorly fitted or top-dose-only effect, or effect the other way, or a change in a side signal; the % refers to the signal ratio;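 note: potency is the fitted concentration of half-maximal effect; plate controls were basal doxycycline-induced cells for no effect and cells given 10 µM MG132 for full effect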
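Compounds up to 46 uM were incubated four hours with TMD8 cells whose green CBG68 luciferase is fused to IkappaBalpha; red CBR luminescence normalised the signal, and concentration-effect curves were fitted to fusion, red and ratio data.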
D3 ag = qHTS of D3 Dopamine Receptor Agonist: qHTS | D(3) dopamine receptor (Homo sapiens), P35462 | actives 0.58% (n = 410,000) | max activation, % | D3R DiscoveRx beta-arrestin cells, luminescence, 90 min; in the data active = max activation above about 30%; note: 0% is about no effect
Target sequence (P35462 whole entry, looked up): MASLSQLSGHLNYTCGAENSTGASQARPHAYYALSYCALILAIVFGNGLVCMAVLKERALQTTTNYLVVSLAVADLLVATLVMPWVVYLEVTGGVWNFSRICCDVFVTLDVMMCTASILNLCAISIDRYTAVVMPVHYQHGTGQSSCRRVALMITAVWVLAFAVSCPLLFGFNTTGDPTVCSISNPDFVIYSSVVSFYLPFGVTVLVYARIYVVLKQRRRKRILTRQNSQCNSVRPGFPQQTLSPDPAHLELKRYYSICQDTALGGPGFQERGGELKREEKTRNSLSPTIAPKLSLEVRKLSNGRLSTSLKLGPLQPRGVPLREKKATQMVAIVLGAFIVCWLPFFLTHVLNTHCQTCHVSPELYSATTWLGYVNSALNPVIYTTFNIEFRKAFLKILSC
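Cells at 1500/well, incubated overnight, then treated with pinned compounds (dopamine as control) for 90 min at 37 degrees C. DiscoveRx reagent added for 30 - 60 minutes at room temperature; luminescence read.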
D1 antagonist = Antagonist of Human D 1 Dopamine Receptor: qHTS | activity change, negative = inhibition, % at 10 µM | D(1A) dopamine receptor (Homo sapiens), P21728 | AID 504652, 2011 | actives 3.2% (n = 360,000) | HEK293 TREx D1 cells, calcium flux, dopamine EC80; stronger effect = lower value; in the data active = activity change below about -30%; note: % is set by controls: 0 for no effect and ±100 for the full control effect
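Cells carrying a force-coupled, tetracycline-inducible human D1 receptor report calcium flux. Each well gets a 10 s baseline, compound with 180 s monitoring, then an EC80 dopamine stimulus with a second 180 s kinetic read.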
D1 potentiator = Potentiators of Human D1 Dopamine Receptor: qHTS; HEK293 TREx D1 cells, calcium flux, dopamine EC20 potentiation; actives 0.036% (n = 360,000); D(1A) dopamine receptor (Homo sapiens), P21728; potentiation, % at 10 µM; in the data active = potentiation above about 30%; note: 0% is about no effect
DRD3 antagonist = qHTS of D3 Dopamine Receptor Antagonist: qHTS. D(3) dopamine receptor (Homo sapiens), P35462. D3R cells, DiscoveRx beta-arrestin luminescence, antagonist mode; stronger effect = lower value. max response, negative = inhibition, %. actives 2.5% (n = 360,000). AID 652054, 2013; in the data active = max response below about -50%; inconclusive = no clear call, values can overlap the other calls; note: % is set by controls: 0 for no effect and ±100 for the full control effect
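Cells plated overnight at 1500 cells/well, then exposed to library compounds with dopamine controls for 90 minutes at 37 degrees C. DiscoveRx reagent added for 30–60 minutes at room temperature; luminescence read, quantitative HTS format.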
D1 ag = Allosteric Agonists of the Human D1 Dopamine Receptor: qHTS | actives 1% (n = 360,000) | activation, % at 2 µM | HEK293 T-REx D1 cells, calcium flux, agonist mode | D(1A) dopamine receptor (Homo sapiens), P21728 | AID 504660, 2011; in the data active = activation above about 30%; note: 0% is about no effect
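Tetracycline-induced HEK293 TREx D1 cells, force-coupled to calcium signalling, were dye-loaded with a no-wash calcium kit. Compound was pin-added after a 10 s baseline. Fluorescence was read kinetically at 1 cycle/s for 180 s, with calcium rises flagged as agonism.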
* = called active by the depositor; u = inconclusive; x = not tested or not shown. Compounds with a hit are over-represented: about 6% of the library has one in this group of screens.

SMILES | Chronic BCR inh | D3 ag | D1 antagonist | D1 potentiator | DRD3 antagonist | D1 ag
COc1ccc(CCNC(=O)c2ccc3c(c2)N(Cc2cccc(Cl)c2)C(=O)c2ccccc2S3=O)cc1OC (configuration not stated) | 16% | 2 | -22 | -5 | x | 3
Cc1nc2ccccn2c(=O)c1CCN1CCC(C(=O)c2ccc(F)cc2)CC1 | -1% | -95 | -34* | -6 | -112* | 1
CC(=O)Nc1ccc(NC2=Nc3ccccc3N3C2=Nc2c(c(C)nn2-c2ccccc2)C3c2ccccc2)cc1 (configuration not stated) | u | 34* | -20 | -11 | 7 | 7
CC(C)CCNC(=O)c1cc(-c2cccnc2)nc2ccc(S(=O)(=O)N3CCC(C)CC3)cc12 | 6% | 10 | -19 | 1 | x | 2
O=C(CCN1C(=O)S/C(=C\C=C\c2ccccc2)C1=O)Nc1ccc(O)cc1 | -15% | 6 | -38* | -2 | 10 | -1
CC(OC(=O)CCCN=C1NS(=O)(=O)c2ccccc21)C(=O)Nc1ccccc1F (configuration not stated) | -13% | -1 | -39* | -12 | 6 | 3
COc1ccc(Cl)cc1NC(=O)CN1CCc2ccccc2C1 | 0% | -14 | 3 | 1 | -6 | 3
O=C(NCc1ccc2c(c1)OCO2)c1nc(S(=O)(=O)Cc2ccccc2F)ncc1Cl | u | 3 | -49* | -11 | -92* | 3
Cc1cc(NS(=O)(=O)c2ccc(N)cc2)nc(C)n1 | x | 5 | x | x | x | x
CCCn1c(CCC(=O)Nc2cc(OC)cc(OC)c2)nc2cccnc21 | x | -6 | -9 | 0 | x | 1
N#CCCn1nc(-c2ccccc2)cc1Nc1ccccc1NC(=O)C(F)(F)F | u | 5 | 12 | -5 | -21 | 22
CCCN1CCC(=O)N([C@H](COc2ccccc2)CC(C)C)CC1 | -2% | -39 | -9 | 0 | -58* | 3
COc1cccc(C(=O)NCC[N+](C)(C)C)c1 | x | -11 | x | x | u | x
COc1ccc(C2=Nn3c(nnc3-c3ccc(OC)cc3)SC2)cc1 | 6.5µM* | -6 | 1 | -3 | u | 6
COc1ccc(N2CCN(C(=O)Cc3coc4ccc(C)cc34)CC2)cc1 | x | -10 | -68* | -1 | x | 1
CCCCC1CCC(CCCC(C)CCC(=O)O)CC1 (configuration not stated) | x | 12 | 5 | 0 | x | -1
C#CCOCCOCCOCCNc1nc(N2CCN(C(=O)CCCCCCCCCCNC(=O)[C@H]([C@@H](C)CC)n3cc(CCCCCN)nn3)CC2)nc(N2CCN(C(=O)CCCCCCCCCCNC(=O)[C@H](CO)n3cc(CCCCCN)nn3)CC2)n1 | u | 1 | 92 | 23 | -20 | 50*
Cn1c(=O)c2c(c3ccccc31)OC(=O)CC2c1ccccc1 (configuration not stated) | 4% | -18 | -3 | -2 | x | 2
CCc1nn(CC(=O)N2CCC(C)CC2)c(=O)c2cccn12 | -7% | 0 | 3 | 1 | 13 | 0
CC(OC(=O)/C(C#N)=C/c1ccc(N(C)C)cc1)C(=O)N(C)c1ccccc1 (configuration not stated) | 0% | 7 | -8 | -5 | 13 | 70*
Nc1ccc(C2CCCc3nonc32)c2nonc12 (configuration not stated) | -17% | -8 | -19 | -4 | -63* | 8
OC(c1cc(F)cc(Cl)c1)c1ncc(-c2cccc(C(F)(F)F)c2)[nH]1 (configuration not stated) | x | -3 | x | x | -7 | x
C[C@]12CC[C@H]3[C@@H](CCC4=CC(=O)CC[C@@]43C)[C@@H]1CC[C@@H]2C(=O)CO | u | -91 | -15 | 0 | -88* | 2
CC(C)Oc1ccc(S(=O)(=O)N2CCOCC2)cc1NC(=O)C1COc2ccccc2O1 (configuration not stated) | 10% | 5 | -44* | -2 | 53 | 3
O=C(CSc1nccn1C1CCCC1)Nc1cccc(F)c1 | -2% | -1 | -2 | -1 | x | 1
SMILES | Chronic BCR inh | D3 ag | D1 antagonist | D1 potentiator | DRD3 antagonist | D1 ag
COc1ccc2cc(C(=O)NCc3ccc4c(c3)CCN4C(=O)c3ccc(F)cc3)[nH]c2c1 | -1% | 8 | -6 | -1 | x | 0
COc1ccc(OC)c(Nc2c3ccccc3nc3ccccc23)c1 | u | -27 | -54* | -13 | u | 11
COc1cccc(C(=O)NCC(=O)NCc2cc(=O)n(C)c(=O)n2C)c1 | -15% | 15 | -36* | -4 | 4 | 6
CCCN1CCc2c(sc(NC(=S)NC(=O)c3ccccc3)c2C#N)C1 | u | 38* | 14 | 2 | -4 | 45*
CC(C)CCOc1ccc(NC(=O)C2OC3OC(C)(C)OC3C3OC(C)(C)OC23)cc1 (configuration not stated) | -5% | 2 | -43* | 4 | -10 | -1
CCCCN(C)C(=O)c1nc2ccccn2c1CNCCCn1ncc2ccccc21 | -9% | -14 | 3 | -11 | -77* | 5
COc1ccccc1NC(=O)C1CCC(CNS(=O)(=O)c2ccc3c(c2)CC(C)N3C(C)=O)CC1 (configuration not stated) | x | 14 | 9 | -4 | x | 1
Cc1ccc(O)c(NC(=S)NC(=O)Cc2ccc(Cl)cc2)c1 | u | -10 | -62* | -28 | u | 96*
COc1ccc(N(C(=O)Cc2cccs2)C(C(=O)NC2CCCC2)c2ccncc2)cc1OC (configuration not stated) | -16% | -32 | 31 | 0 | -10 | 1
O=Nc1c(-c2c(O)[nH]c3cc(Br)ccc23)[nH]c2ccccc12 | u | -34 | -57* | -9 | -8 | 9
CC1CN(C(=O)COc2ccc3ccccc3c2Br)CC(C)O1 (configuration not stated) | u | -27 | -14 | -7 | u | 0
CN(C)/C=C(\C#N)C(=O)c1cccc(Oc2ccc(Br)cc2)c1 | u | 3 | -2 | -5 | 19 | 5
COc1ccc(/C=C/C(=O)OCC(=O)c2c(N)n(C)c(=O)n(C)c2=O)cc1 | -4% | -5 | -32* | 1 | -3 | 13
CCOc1ccc2oc(=O)cc(CN3CCN(C(=O)c4ccc(OC)c(OC)c4)CC3)c2c1 | x | -11 | -5 | -2 | x | -1
CCN(CC)S(=O)(=O)c1ccc(NC2CCCc3ccccc32)nc1 (configuration not stated) | u | 5 | -31* | -7 | -4 | 5
CC(C)(C)c1ccc(S(=O)(=O)NCCc2ccncc2)cc1 | 0% | 3 | -95* | -6 | -8 | 5
CC(Sc1nncn1C)C(=O)Nc1ccc(N2CCCCC2)cc1 (configuration not stated) | 10% | 0 | -35* | 0 | -10 | 2
